Test results reported in PubChem BioAssay.
Values without a mark were called inactive. For some of these results: Results with a measured potency or affinity are listed apart. Active and inactive are the calls of the source. Unless noted, the rule behind the calls is not given here.

Columns and labels:
[1] = antimalarial activity against Dd2 strain (AID 2302;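 active = growth inhibition above 50% at the single 2 µM test dose, taken to imply half-maximal potency below 2 µM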;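 note: 0% = DMSO untreated growth and 100% = chloroquine plus artemisinin killed control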); conditions: P. falciparum Dd2 in RBCs, LDH growth readout, 72 h; at 2 µM; active compounds read high
[2] = human hepatoma cell viability loss – ATP luminescence, cytotoxicity control for P. falciparum antimalarial project, primary screen (AID 2303;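 active = inhibition above 50%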;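 note: 0% = DMSO wells and 100% = digitonin-killed cells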); conditions: HepG2 viability, 24-48 h, at 10 µM, active compounds read high
[3] = target: L-lactate dehydrogenase (Plasmodium falciparum (isolate CDC / Honduras)) (UniProt Q27743); test: PfLDH activity inhibition – cell lysate, 3D7 strain, counter-screen for P. falciparum growth inhibition project (AID 2304);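 note: 0% = vehicle and 100% = reference inhibitor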; conditions: P. falciparum 3D7 crude extract, LDH APAD/NBT absorbance; at 2 µM; active compounds read high
L-lactate dehydrogenase (Plasmodium falciparum (isolate CDC / Honduras)), sequence (Q27743 whole entry, looked up): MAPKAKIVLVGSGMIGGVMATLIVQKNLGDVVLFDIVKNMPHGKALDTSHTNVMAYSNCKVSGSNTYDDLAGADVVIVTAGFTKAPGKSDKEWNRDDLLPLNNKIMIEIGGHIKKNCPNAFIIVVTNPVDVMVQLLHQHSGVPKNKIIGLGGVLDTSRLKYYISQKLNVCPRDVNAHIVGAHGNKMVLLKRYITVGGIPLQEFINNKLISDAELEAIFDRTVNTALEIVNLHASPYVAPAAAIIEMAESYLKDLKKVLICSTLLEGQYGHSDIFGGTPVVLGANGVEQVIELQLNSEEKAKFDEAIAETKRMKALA

[4] = inhibition of 3D7 malaria parasite growth – strain 3D7 (AID 2306);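 note: 0% = DMSO wells and 100% = chloroquine plus artemisinin control wells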; conditions: P. falciparum 3D7 erythrocytic growth, LDH absorbance, 72 h; at 2 µM; active compounds read high
[5] = target: Calcium-dependent protein kinase 1 (Plasmodium falciparum (isolate 3D7)) (UniProt P62344); test: PfCDPK1 kinase inhibitors, biochemical, TCAMS library (AID 1159585; cut-off not given, nearly all actives have IC50 up to about 0.98 µM;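 note: inhibitors leave more ATP so luminescence rises with inhibition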); conditions: recombinant PfCDPK1, Kinase-Glo ATP depletion luminescence
Calcium-dependent protein kinase 1 (Plasmodium falciparum (isolate 3D7)), sequence (P62344 whole entry, looked up): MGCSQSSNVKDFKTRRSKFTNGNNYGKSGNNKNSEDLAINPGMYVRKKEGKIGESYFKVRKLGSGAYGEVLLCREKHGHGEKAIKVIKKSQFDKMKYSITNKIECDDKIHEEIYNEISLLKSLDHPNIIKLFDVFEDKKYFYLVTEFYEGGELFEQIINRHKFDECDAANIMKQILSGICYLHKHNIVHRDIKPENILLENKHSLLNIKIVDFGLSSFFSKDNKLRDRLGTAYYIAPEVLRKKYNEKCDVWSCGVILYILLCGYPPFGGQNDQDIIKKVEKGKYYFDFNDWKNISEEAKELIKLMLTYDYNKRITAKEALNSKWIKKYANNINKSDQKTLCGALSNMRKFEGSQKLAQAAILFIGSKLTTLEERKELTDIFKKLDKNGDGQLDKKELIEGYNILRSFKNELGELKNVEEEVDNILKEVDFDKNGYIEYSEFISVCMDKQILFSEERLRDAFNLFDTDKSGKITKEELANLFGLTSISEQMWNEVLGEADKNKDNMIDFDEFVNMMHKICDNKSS

[6] = target: Plasmodium falciparum protein kinase 6 (PK6, PF3D7_1337100) (UniProt Q8IDW1); test: PfPK6 kinase inhibitors, biochemical, TCAMS library (AID 1159586); conditions: recombinant PfPK6, Kinase-Glo ATP depletion luminescence
Plasmodium falciparum protein kinase 6 (PK6, PF3D7_1337100), sequence (Q8IDW1 1-305): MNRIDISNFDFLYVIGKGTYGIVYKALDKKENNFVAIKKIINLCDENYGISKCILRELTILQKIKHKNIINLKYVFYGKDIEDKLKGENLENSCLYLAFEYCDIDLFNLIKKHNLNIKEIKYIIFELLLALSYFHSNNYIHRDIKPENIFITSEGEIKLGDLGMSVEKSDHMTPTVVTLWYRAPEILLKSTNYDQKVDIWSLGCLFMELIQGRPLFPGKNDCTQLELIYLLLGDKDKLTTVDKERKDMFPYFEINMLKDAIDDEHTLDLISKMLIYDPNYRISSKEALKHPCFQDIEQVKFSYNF

[7] = target: Protein kinase 7 (PK7), Plasmodium falciparum 3D7 (PF3D7_0213400) (UniProt Q7YTF7); test: inhibition of Plasmodium PK7 catalytic activity – biochemical, TCAMS antimalarial set, Kinase-Glo luminescence (AID 1159587); conditions: recombinant PfPK7, Kinase-Glo ATP depletion luminescence
Protein kinase 7 (PK7), Plasmodium falciparum 3D7 (PF3D7_0213400), sequence (Q7YTF7 1-343): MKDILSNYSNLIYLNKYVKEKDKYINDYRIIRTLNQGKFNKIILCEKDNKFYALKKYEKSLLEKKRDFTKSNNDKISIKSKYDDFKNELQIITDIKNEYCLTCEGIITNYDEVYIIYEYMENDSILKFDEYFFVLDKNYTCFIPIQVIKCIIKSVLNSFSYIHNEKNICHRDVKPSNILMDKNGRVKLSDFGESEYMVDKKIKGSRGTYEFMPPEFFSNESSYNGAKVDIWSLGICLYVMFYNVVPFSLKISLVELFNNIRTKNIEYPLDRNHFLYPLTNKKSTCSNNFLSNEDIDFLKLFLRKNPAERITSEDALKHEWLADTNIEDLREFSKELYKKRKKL

[8] = target: Calcium-dependent protein kinase 4 (Plasmodium falciparum (isolate 3D7)) (UniProt Q8IBS5); test: PfCDPK4 kinase inhibitors, biochemical, TCAMS library (AID 1159588; cut-off not given, nearly all actives have IC50 up to about 0.91 µM); conditions: recombinant PfCDPK4, Kinase-Glo ATP depletion luminescence
Calcium-dependent protein kinase 4 (Plasmodium falciparum (isolate 3D7)), sequence (Q8IBS5 whole entry, looked up): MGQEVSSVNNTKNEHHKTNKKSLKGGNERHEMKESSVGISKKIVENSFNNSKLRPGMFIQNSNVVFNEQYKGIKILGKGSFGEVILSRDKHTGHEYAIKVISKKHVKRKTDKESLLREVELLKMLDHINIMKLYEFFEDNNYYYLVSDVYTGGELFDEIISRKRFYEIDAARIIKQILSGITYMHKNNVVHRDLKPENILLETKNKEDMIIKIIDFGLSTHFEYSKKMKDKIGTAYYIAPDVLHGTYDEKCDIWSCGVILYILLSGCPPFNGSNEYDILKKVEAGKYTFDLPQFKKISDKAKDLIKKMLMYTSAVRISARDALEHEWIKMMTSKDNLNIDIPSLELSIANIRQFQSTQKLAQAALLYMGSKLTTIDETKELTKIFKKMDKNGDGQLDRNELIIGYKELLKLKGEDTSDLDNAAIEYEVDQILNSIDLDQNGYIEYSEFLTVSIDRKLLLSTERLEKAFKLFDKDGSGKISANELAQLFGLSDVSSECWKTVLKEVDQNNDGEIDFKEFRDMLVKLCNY

SMILES	growth inhibition [1]	inhibition [2]	inhibition [3] [%]	growth inhibition [4]	outcome [5]	outcome [6]	outcome [7]	outcome [8]
CCCC[C@H](NC(=O)OC(C)(C)C)C(=O)Nc1ccc(Cc2ccc(NC(=O)[C@H](CCCC)NC(=O)OC(C)(C)C)cc2)cc1	71% (active)	5%	3	95% (active)	inactive	inactive	inactive	inactive
COc1cc(CCNc2nc(NCc3cccc4ccccc34)nc(N3CCC(N)CC3)n2)ccc1O	59% (active)	16%	5	100% (active)	inactive	inactive	inactive	inactive
CCC(C)OC(=O)C1=C(C)NC2=C(C(=O)CC(c3ccc(OC)c(OC)c3)C2)C1c1cccc(O)c1 (stereo not given)	98% (active)	-8%	0	100% (active)	inactive	inactive	inactive	inactive
Nc1c2ccccc2nc2ccc(Cl)cc12	100% (active)	55% (active)	6	101% (active)	inactive	inactive	inactive	inactive
Cc1cc(C(=O)Nc2ccc(-c3ccccc3)cc2)no1	94% (active)	6%	-3	90% (active)	inactive	inactive	inactive	inactive
Cc1cccc2[nH]c(-c3ccc(-c4cccc(NC(=O)CCc5cnc[nH]5)c4)s3)nc12	70% (active)	2%	-4	94% (active)	inactive	inactive	inactive	inactive
CCNc1cc(C(=O)N[C@@H](Cc2ccccc2)[C@H](O)CNC(C)(C)Cc2ccccc2)cc(N2CCCC2=O)c1	78% (active)	1%	3	99% (active)	inactive	inactive	inactive	inactive
CC1CCc2sc(-c3nnc(SC(C)C(=O)NC4CC4)o3)cc2C1 (stereo not given)	69% (active)	5%	-4	83% (active)	inactive	inactive	inactive	inactive
CCCCCCn1c(Sc2ccc(C#N)c([N+](=O)[O-])c2)nnc1-c1cc(OC)cc(OC)c1	41%	35%	-5	95% (active)	inactive	inactive	inactive	inactive
CC1(C)CCCN(Cc2c(O)ccc3c(=O)c(-c4nc5ccccc5s4)c(N)oc23)C1	100% (active)	20%	-1	101% (active)	inactive	inactive	inactive	inactive
CCCNCCc1ccc(NS(=O)(=O)c2cccc(-c3ccc(Cl)cc3)c2)cc1	36%	36%	0	101% (active)	inactive	inactive	inactive	inactive
Nc1c2nc(-c3c(F)cccc3Cl)[nH]c(=O)c2nc(=O)n1-c1ccccc1	0%	52% (active)	2	95% (active)	inactive	inactive	inactive	inactive
O=C(Nc1ccc(N2CCN(Cc3c[nH]c4cc(F)ccc34)CC2)cc1)c1ccccc1-c1ccc(C(F)(F)F)cc1	7%	20%	9	85% (active)	inactive	inactive	inactive	inactive
CS(=O)(=O)CCOCc1ccc(-c2ccc3ncnc(Nc4ccc(OCc5cccc(F)c5)c(Cl)c4)c3c2)o1	43%	1%	5	96% (active)	inactive	inactive	inactive	inactive
CCc1nn2c(Nc3ccncc3)cc(C)nc2c1-c1ccccc1	98% (active)	4%	0	100% (active)	inactive	inactive	inactive	inactive
Cc1cccc2[nH]cc(C3CCN(CCC4CCN(C(=O)/C=C/c5ccc(Cl)c(Cl)c5)CC4)CC3)c12	8%	13%	2	91% (active)	inactive	inactive	inactive	inactive
CS(=O)(=O)NCCCNCc1cccc(-c2cccc(-c3nc4ccc(F)cc4[nH]3)c2)c1	5%	4%	-13	100% (active)	inactive	inactive	inactive	inactive
CCN(CCNC(=O)C1CCN(c2cc(-c3cccc(C)c3)ncn2)CC1)Cc1ccccc1	72% (active)	24%	2	83% (active)	inactive	inactive	inactive	inactive
CN(C(=O)Nc1ccc(F)cc1)C1CCN(CCCCCNC(=O)/C=C/c2ccc(Cl)c(Cl)c2)CC1	-3%	38%	-5	89% (active)	inactive	inactive	inactive	inactive
COc1cccc2c(NN=Cc3cccc(F)c3)ccnc12	44%	12%	5	99% (active)	inactive	inactive	inactive	inactive
